Reference: PubChem BioAssay (NCI)
This is part of a sample that, as a whole, favours compounds with a hit. Of some 83,000 tested, about 20% had one in any assay.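 How to read the values: 0–100, growth inhibition (40 = 60% inhibited); 0, no net growth; -100 to 0, cell death (-40 = 40% of starting cells died; -100 = all dead).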 A number with no mark means an inactive call. Calls of active or inactive are those of the source. Rule for the calls: active = growth percent below 10; inactive = the rest.

Key:
Test in all cases: NCI-60 one-dose screen, 48 h (100 = growth as untreated, 0 = no growth, -100 = all killed)
Details in all cases: 10 µM unless noted
T-47D breast = test system: T-47D breast
BT-549 breast = test system: BT-549 breast
MDA-MB-435 melanoma = test system: MDA-MB-435 melanoma
SW-620 colon = test system: SW-620 colon
HCT-116 colon = test system: HCT-116 colon
HCC-2998 colon = test system: HCC-2998 colon
KM12 colon = test system: KM12 colon
MCF7 breast = test system: MCF7 breast

SMILES	growth (T-47D breast)	growth (BT-549 breast)	growth (MDA-MB-435 melanoma)	growth (SW-620 colon)	growth (HCT-116 colon)	growth (HCC-2998 colon)	growth (KM12 colon)	growth (MCF7 breast)
CC[N+](C)(C)N	103%	105%	109%	105%	99%	113%	107%	–
CCOC(=O)C1C(=O)C(=O)N(C(C)C)C1C(=O)OCC (stereo not drawn)	105%	119%	104%	103%	110%	104%	98.9%	–
O=C(O)c1ccc(-c2nn(-c3ccc(C(=O)O)cc3)cc2CNc2ccc(Br)cc2)cc1	96.6%	98.8%	107%	107%	101%	–	98.1%	–
CCCCCC(=C/c1ccccc1)/C=N/N=C(N)N	-34.3% (active)	46.6%	-80% (active)	–	-56.6% (active)	-79% (active)	–	-69.6% (active)
COc1ccc(C(=O)c2no[n+]([O-])c2C(=O)c2ccc(OC)cc2)cc1	24.7%	50.3%	44.3%	-82.9% (active)	-98.1% (active)	110%	102%	–
COc1ccc2oc(=O)cc(CN3C(=O)S/C(=C\c4ccc(Cl)cc4)C3=O)c2c1	86.6%	91.5%	105%	108%	84.8%	104%	96.1%	–
COc1ccc(CN2C(=O)/C(=C\C(=O)c3ccc(OCCN4CCCCC4)cc3)c3ccccc32)cc1	15.5%	81.5%	95%	-39.9% (active)	4.2% (active)	94.9%	89%	–
CCOC(=O)c1cc(-c2ccc(OC)cc2)[nH]c1NNC(=O)CCOC	95.2%	91.9%	96.9%	101%	93.8%	122%	118%	–
Cc1ccc(C(=O)NN)cc1	109%	98.8%	109%	–	100%	99.5%	–	99.7%
CCCC(=O)Nc1ccccc1C(=O)O	117%	113%	101%	105%	103%	97.9%	90.5%	–
CCC(C)CC(N)O (stereo not drawn)	137%	108%	104%	108%	–	–	102%	101%
NC(N)=Nc1ccc(/C=C2\C=Cc3ccccc32)cc1	50.6%	81.5%	21.6%	33.5%	47.5%	62.6%	15.2%	–
COc1cc(/C=C/C(=O)/C=C(/C=C/c2ccc(OC(C)=O)c(OC)c2)OB(F)F)ccc1OC(C)=O	41.9%	37.3%	41%	17.5%	–	–	73.8%	21.5%
O=C1NCCN1/N=C/c1c(Cl)nc2n1CCS2	119%	97.7%	112%	103%	–	111%	101%	–
COc1cc2cc3cc4cc(OC)c(OC)cc4c(C)[n+]3cc2cc1OC (tested in a mixture with another compound)	91.7%	85.5%	71%	83.2%	–	102%	80.4%	–
CCOC(=O)C1=C(C(F)(F)F)NC(=S)NC1CN1C(=O)c2ccccc2C1=O (stereo not drawn)	107%	118%	118%	93.1%	103%	63.3%	111%	–
CC(=O)Nc1nc(C)c(C(=O)N/N=C/c2cccs2)s1	67.8%	120%	111%	94.2%	–	114%	116%	75.7%
COc1ccc(OC)c(Cn2cc3c(c2)-c2oncc2CC3)c1	36.1%	33.3%	-40.1% (active)	22.4%	–	–	28.9%	8.44% (active)
